PLK1 PBD block: PLK1 (human) polo-box domain binding inhibition; P53350; Plk1 PBD binding of FITC phosphopeptide, fluorescence polarization; Potency, µM, for inactives: max response, negative = inhibition, hits mostly inhibitors; 360,000 compounds, 2.8% hits; note: series mostly up to about 57 µM; % is set by controls: 0 for no effect and ±100 for the full control effect; nearly all actives have a fitted effect of over 65% in size
VDR inh: inhibitors of human vitamin D receptor. 400,000 compounds, 0.93% hits. Potency, µM, without a hit: max response, negative = inhibition, hits mostly inhibitors. VDR-SRC2-3 peptide fluorescence polarization, 2 h. P11473; note: % is set by controls: 0 for no effect and ±100 for the full control effect
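VDR–SRC2-3 interaction, FP format. Cmpds 23 nl via pintool, brief spin, 2 h ambient incubation.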
HP1b binding inh: inhibitors of HP1-beta chromodomain binding to methylated histone tails; P83916; AlphaScreen HP1-beta / biotin-H3K9me3 peptide binding; Potency, µM (series often up to 114 µM), inactives show at the highest dose activity change, negative = inhibition, usual class: inhibitors; 390,000 compounds, 0.56% hits; AID 540317; note: nearly all actives have a fitted effect of over 70% in size
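AlphaScreen: HP1-beta (50 nM) preformed 30 min with biotin-H3(1-18)K9me3 peptide (50 nM) in PBS pH 7.4, 0.01% Tween-20. Compound added for 30 min at RT, then streptavidin donor/nickel chelate acceptor beads (10 ug/mL) for 30 min.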
G9a block: G9a (human) methyltransferase inhibition; AID 504332; G9a H3K9 monomethylation, AlphaScreen, 2 h; 350,000 compounds, 8.8% hits; Potency, µM (top dose mostly 102 µM), for inactives: at the highest dose activity, negative = inhibition, actives largely listed as inhibitors; note: % is set by controls: 0 for no effect and ±100 for the full control effect; nearly all actives have a fitted effect of over 75% in size
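Enzyme 20 nM + cpd, 15 min RT; add b-H3K9 pep 500 nM / SAM 20 uM; 2 h RT; anti-H3K9me1 Ab 0.5 ug/mL + SA donor / anti-rabbit acceptor beads 20 ug/mL each, 10 min; AlphaScreen read.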
BAZ2B inh: inhibitors of human BAZ2B bromodomain; Q9UIF8; AlphaScreen BAZ2B-H3K14Ac peptide displacement; Potency, µM (top dose mostly 114 µM), for inactives: top-dose activity change, negative = inhibition, most hits filed as inhibitors; 360,000 compounds, 4.4% hits; AID 504333; note: % is set by controls: 0 for no effect and ±100 for the full control effect; nearly all actives have a fitted effect of over 60% in size
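Inhibition is scored as reduced AlphaScreen emission. The BAZ2B/b-H3(5-23)K14Ac complex (50 nM each) in PBS pH 7.4, 0.01% Tween-20 meets compound (up to 110 uM) for 30 min at RT before bead addition.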
JMJD2A Tudor inh: JMJD2A Tudor domain (human) inhibition; AlphaScreen JMJD2A-Tudor / H3K4me3 peptide binding; 390,000 compounds, 4.4% hits; Potency, µM (doses to about 114 µM), inactives show top-dose activity change, negative = inhibition, actives largely listed as inhibitors; O75164; note: % is set by controls: 0 for no effect and ±100 for the full control effect; nearly all actives have a fitted effect of over 50% in size
Target sequence (O75164 whole entry, looked up, the tested form may be a part): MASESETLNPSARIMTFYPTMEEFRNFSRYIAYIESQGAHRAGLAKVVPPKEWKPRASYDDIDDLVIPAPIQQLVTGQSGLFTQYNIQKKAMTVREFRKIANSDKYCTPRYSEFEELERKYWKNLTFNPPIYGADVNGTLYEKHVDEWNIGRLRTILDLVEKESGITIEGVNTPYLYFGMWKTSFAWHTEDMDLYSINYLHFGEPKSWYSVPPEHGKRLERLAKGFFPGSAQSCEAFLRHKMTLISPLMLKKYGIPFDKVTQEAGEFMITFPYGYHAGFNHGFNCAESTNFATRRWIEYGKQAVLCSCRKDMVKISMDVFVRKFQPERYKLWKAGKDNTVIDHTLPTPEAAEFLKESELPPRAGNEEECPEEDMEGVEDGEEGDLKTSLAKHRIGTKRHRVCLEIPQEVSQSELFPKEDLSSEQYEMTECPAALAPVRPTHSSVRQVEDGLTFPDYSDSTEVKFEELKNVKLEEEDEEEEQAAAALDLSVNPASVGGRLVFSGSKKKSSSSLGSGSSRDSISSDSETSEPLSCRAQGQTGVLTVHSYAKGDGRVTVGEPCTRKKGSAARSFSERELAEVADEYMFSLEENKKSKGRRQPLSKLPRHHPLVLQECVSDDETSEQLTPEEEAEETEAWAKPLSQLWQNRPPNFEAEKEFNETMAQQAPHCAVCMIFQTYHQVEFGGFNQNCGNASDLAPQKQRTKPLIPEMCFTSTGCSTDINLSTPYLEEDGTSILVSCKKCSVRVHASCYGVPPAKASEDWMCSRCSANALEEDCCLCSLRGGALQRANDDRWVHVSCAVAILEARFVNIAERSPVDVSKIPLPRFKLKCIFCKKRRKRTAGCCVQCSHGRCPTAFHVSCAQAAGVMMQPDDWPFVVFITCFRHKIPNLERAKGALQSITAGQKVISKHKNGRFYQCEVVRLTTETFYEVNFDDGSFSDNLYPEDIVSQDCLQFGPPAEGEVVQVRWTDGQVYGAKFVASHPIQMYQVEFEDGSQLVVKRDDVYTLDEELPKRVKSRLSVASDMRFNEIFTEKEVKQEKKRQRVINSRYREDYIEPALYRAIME
Starred values were filed as active, the others as inactive; [ ] = remark or other dose. Only some compounds are listed: those with a hit (about 11% of all), similar ones and a draw of the others. Calls come from the whole dose curve; as a rule, active = well fitted curve in the direction sought with a large enough effect; inconclusive = small, poorly fitted or top-dose-only effect, or another doubt; inactive = no such curve, though single readings can be large; an effect the other way counts as inactive or inconclusive. Potency is the fitted concentration of half-maximal effect.

Results for S=C(Nc1cccc(Br)c1)c1ccccc1 ?
PLK1 PBD block: 13.4µM*; VDR inh: -16.8%; HP1b binding inh: -18.9%; G9a block: inconclusive; BAZ2B inh: inconclusive; JMJD2A Tudor inh: -24.7%

How did O=C1CCCc2cc(S(=O)(=O)NCC3CCC(C(=O)NCc4ccccc4Cl)CC3)ccc2N1 (configuration not stated) do in these assays?
VDR inh: 15.9%; HP1b binding inh: 16.5%; G9a block: 19.4%[59 µM]; BAZ2B inh: -8.0%; JMJD2A Tudor inh: -10.3%

Results for COc1cccc(/C=C2\SC(N3CCC(C)CC3)=NC2=O)c1OC ?
PLK1 PBD block: inconclusive; VDR inh: -25.0%; HP1b binding inh: -9.7%; G9a block: 28.2µM*; BAZ2B inh: -2.0%; JMJD2A Tudor inh: -5.7%

How did Cc1ccc(-c2csc(N3CCN(S(=O)(=O)c4ccc5c(c4)NC(=O)CO5)CC3)n2)cc1 do in these assays?
PLK1 PBD block: -2.5%; VDR inh: -4.0%; HP1b binding inh: 9.0%; G9a block: -14.9%; BAZ2B inh: -26.8%; JMJD2A Tudor inh: -23.3%

Results for COc1ccc(/C=N/NC(=O)c2cc(-c3ccc(C)cc3C)nc3ccccc23)cc1COC(C)=O ?
PLK1 PBD block: -7.2%; VDR inh: 1.3%; HP1b binding inh: 36.4%; G9a block: 2.5%; BAZ2B inh: -35.1%[57.1 µM]; JMJD2A Tudor inh: -11.9%

How did COc1ccc2c(c1)CCc1sc(NC(=O)c3ccco3)nc1-2 do in these assays?
PLK1 PBD block: inconclusive; VDR inh: -29.2%; HP1b binding inh: -16.3%; G9a block: 39.8µM*; BAZ2B inh: -33.9%; JMJD2A Tudor inh: -30.5%

How did CCOCCCNc1nc(=S)[nH]c2cc(OC)c(OC)cc12 do in these assays?
PLK1 PBD block: -11.3%; VDR inh: 6.9%; HP1b binding inh: 24.6%; G9a block: 35.5µM*; BAZ2B inh: inconclusive; JMJD2A Tudor inh: inconclusive

Results for COc1ccc(N2CCN(c3cc(C)c4ccccc4n3)CC2)cc1 ?
PLK1 PBD block: -9.7%; VDR inh: 7.2%; HP1b binding inh: inconclusive; G9a block: 10µM*; BAZ2B inh: inconclusive; JMJD2A Tudor inh: inconclusive

What do the screens show for `C/C(=N\Nc1cc(-c2ccccc2)nc(-c2ccccc2)n1)c1ccc(O)c(C)c1`?
PLK1 PBD block: -3.1%; VDR inh: -2.3%; HP1b binding inh: 7.6%; G9a block: -8.2%; BAZ2B inh: -32.9%; JMJD2A Tudor inh: -28.8%

How did CC(=O)NC(=S)NNC(=O)CCc1ccccc1 do in these assays?
PLK1 PBD block: inconclusive; VDR inh: -6.0%; HP1b binding inh: 6.9%; G9a block: 8.91µM*; BAZ2B inh: -1.5%; JMJD2A Tudor inh: inconclusive

Results for COc1ccc(N2CCN(c3csc4ccc(Cl)cc4c3=O)CC2)cc1 ?
VDR inh: -1.1%; HP1b binding inh: -12.8%[57 µM]; G9a block: -50.7%[59 µM]; BAZ2B inh: 50.1µM*; JMJD2A Tudor inh: inconclusive

What do the screens show for `C[C@H](NC(=O)CCC1CCC(=O)N1)c1ccccc1` (some centres not stated)?
VDR inh: -23.1%; HP1b binding inh: 28.8%; JMJD2A Tudor inh: -3.5%

Results for COCCN1C(=O)C(=O)/C(=C(/O)c2ccc(S(=O)(=O)N3CCCCC3)cc2)C1c1ccc(O)c(OC)c1 (configuration not stated) ?
PLK1 PBD block: -18.0%; VDR inh: -1.2%; HP1b binding inh: 48.4%; G9a block: 70.8µM*; BAZ2B inh: -11.5%[57.1 µM]; JMJD2A Tudor inh: 89.1µM*

What do the screens show for `C(=N\N1CCN(Cc2ccccc2)CC1)/c1ccccc1`?
PLK1 PBD block: inconclusive; VDR inh: -3.8%; HP1b binding inh: 4.8%; G9a block: inconclusive; BAZ2B inh: inconclusive; JMJD2A Tudor inh: -9.6%[11.4 µM]

Results for Cc1cc(NS(=O)(=O)c2ccc(NC(=S)NC(=O)c3ccc(Br)cc3)cc2)no1 ?
PLK1 PBD block: -28.7%; VDR inh: -27.6%; HP1b binding inh: -13.9%; G9a block: inconclusive; BAZ2B inh: -31.9%; JMJD2A Tudor inh: -31.7%

What do the screens show for `COc1cc(/C=C2/SC(=Nc3ccc(O)cc3)NC2=O)cc(OC)c1O`?
PLK1 PBD block: 5.3%; VDR inh: 10.1%; HP1b binding inh: 0.4%; G9a block: -39.0%; BAZ2B inh: 11.0%; JMJD2A Tudor inh: -11.7%

What do the screens show for `CCc1ccc(OCc2nnc(SCCN3CCOCC3)n2CC)cc1`?
PLK1 PBD block: 0.7%; VDR inh: -4.3%; HP1b binding inh: inconclusive; G9a block: 7.08µM*; JMJD2A Tudor inh: 3.16µM*

Results for CCCCOC(=O)C1C2CCC(O2)C1C(=O)OCC (configuration not stated) ?
PLK1 PBD block: 3.3%; VDR inh: -4.7%; HP1b binding inh: 22.2%; JMJD2A Tudor inh: -9.0%

Results for CN(C)c1ccc(C(CNC(=O)c2ccccc2)c2c[nH]c3ccccc23)cc1 (configuration not stated) ?
PLK1 PBD block: inconclusive; VDR inh: -16.0%; HP1b binding inh: 39.8µM*; G9a block: 8.91µM*; BAZ2B inh: 14.1µM*; JMJD2A Tudor inh: inconclusive

How did C=CCn1c(-c2cc(OC)c(OC)c(OC)c2)n[nH]c1=S do in these assays?
PLK1 PBD block: -4.2%; VDR inh: 5.8%; HP1b binding inh: 11.3%; G9a block: inconclusive; BAZ2B inh: -4.3%; JMJD2A Tudor inh: 6.31µM*

How did CC[C@@]1([C@@H]2O[C@@H]([C@H]3O[C@@](O)(CO)[C@H](C)C[C@@H]3C)C[C@@H]2C)CC[C@@H]([C@]2(C)CCC3(C[C@H](O)[C@@H](C)[C@@H]([C@@H](C)[C@@H](OC)[C@H](C)C(=O)O)O3)O2)O1 (some centres not stated) do in these assays?
VDR inh: 0.3%

What do the screens show for `CCc1cc2c(cc3c(=O)n(CC(=O)NCCc4ccc(OC)cc4OC)nc(CC)n32)s1`?
VDR inh: -2.6%; HP1b binding inh: 20.1%; G9a block: 10.1%[59 µM]; BAZ2B inh: 1.4%; JMJD2A Tudor inh: -4.0%

How did COC(=O)CCNC(=O)Cc1ccc(S(=O)(=O)N2CCCCC2)s1 do in these assays?
PLK1 PBD block: -18.8%; VDR inh: 6.3%; HP1b binding inh: -2.5%; G9a block: 50.1µM*; BAZ2B inh: -1.8%; JMJD2A Tudor inh: -26.2%

Results for O=C(COc1ccc(Cl)cc1Cl)Nc1ccc(C(=O)Nc2ccccc2C(=O)O)cc1 ?
PLK1 PBD block: inconclusive; VDR inh: -7.2%; HP1b binding inh: inconclusive; BAZ2B inh: 50.1µM*; JMJD2A Tudor inh: 50.1µM*

How did CCCCn1c(N)c(N(CC(C)C)C(=O)Cn2c(=O)oc3ccccc32)c(=O)[nH]c1=O do in these assays?
PLK1 PBD block: -3.8%; VDR inh: -8.0%; HP1b binding inh: -13.8%; G9a block: -27.3%; BAZ2B inh: 5.4%; JMJD2A Tudor inh: -13.1%

What do the screens show for `Cc1[nH]n(C(N)=S)c(=O)c1N=Nc1cccc([N+](=O)[O-])c1C`?
PLK1 PBD block: -7.1%; VDR inh: -16.8%; HP1b binding inh: 6.2%; G9a block: 56.2µM*; BAZ2B inh: inconclusive; JMJD2A Tudor inh: inconclusive

Compound activity (PubChem BioAssay)
